Test results from PubChem BioAssay (EPA / NIEHS).
Active and inactive are the calls of the source. How the source made its calls: active means hit-call score of the fitted dose curve at least 0.9, where 1 is the maximum; inactive means score below 0.9.

The compounds below were run on Cyclin Dependent Kinase Inhibitor 1A (CDKN1A), CDKN1A (gene 1026) (assay: LTEA_HepaRG_CDKN1A: Life Technologies and Expression Analysis (LTEA) Assay for Cyclin Dependent Kinase Inhibitor 1A (CDKN1A) using HepaRG (AID 2283450)). Conditions: mRNA level, 48 h; actives raise or lower the signal.
Description: LTEA_HepaRG is a cell based, multiplexed-readout assay that uses HepaRG, a human liver cell line, with measurements taken at 48 hours after chemical dosing on a 96-well plate.LTEA_HepaRG_CDKN1A is one of 102 assay component(s) measured in the LTEA HepaRG cell culture assay. It is a marker of Cell proliferation, survival, death.Data from the assay component LTEA_HepaRG_CDKN1A was analyzed into 1 endpoint. This assay endpoint, LTEA_HepaRG_CDKN1A, was analyzed with bidirectional fitting relative to DMSO as the negative control and baseline of activity. Using a type of inducible reporter, measures of mRNA induction for gain or loss-of-signal activity can be used to understand regulation of transcription factor activity. To generalize the intended target to other relatable targets, this assay endpoint is annotated to the cell cycle intended target family, where the subfamily is Cell proliferation, survival, death.
A total of 1060 chemcials from the ToxCast library were tested in eight-point concentration-response experiments. Cell culture and cytotoxicity assays were conducted at Thermo Fisher Scientific's Custom Services facility (Madison, WI). A single lot of human HepaRG cells (Thermo Fisher Scientific, Frederick, MD) was used for the cell culture experiments. 96-well format collagen type I coated plates of human HepaRG cells were prepared using established methods. Briefly, cryopreserved HepaRG cells were thawed, plated at a density of approximately 100,000 cells/well in HepaRG Thaw, Plate, and General Purpose media (HPRG770, Thermo Fisher Scientific), and incubated for 48 hours. 0.5% DMSO was selected as vehicle control to balance the requisite need of DMSO in HepaRG cultures to maintain differentiation (for example, baseline metabolism, proportions of hepatocytes vs. cholangiocytes), while enabling further hepatic receptor pathway activation (for example, PXR and CAR) in response to chemical exposure. 48 hours after plating, the culture medium was replaced with HepaRG Serum-Free Incudtion Media. Cells were exposed to each test chemical in duplicate and maintained in CO2 incubators for another 48 hours. Chemical plates were thawed to room temperature and 200x concentrations of treatment groups were prepared. 8-point conentration-reponse curves were made with the highest exposure at 100 uM, followed by half-log dilutions, all in 0.5% DMSO. Each test plate contained variouse controls, induction positive controls (1mM phenobarbital), cytotoxicity positive controls ([…] aflatoxin B1), vehicle controls (0.5% DMSO), and total lysis controls (0.5% DMSO). Cell morphology images were taken using an Essen IncuCyte FLR automated microscope, with six 96-well plates imaged in about 24 minutes. Images were captured and exported and JPEG files. Spent culture media was transfered to black-well plates for the LDH assay, and remaining media was sorted at -80 C for later use. Cells were treated with RLT buffer and frozen until shipped for gene expression analysis. Total RNA was isolated from the cell suspension in 75 uL of Buffer RLT (Qiagen, Germantown, MD 20874) by Quintiles/Expression Analysis (Durham, NC) using a custom isolation procedure. Total RNA from each plate well was transferred to a preamplification plate. Fluidigm's 96.96 Dynamic ArrayTM (Fluidigm, Amsterdam, the Netherlands) technology was used for gene expression analyses by quantitative reverse transcription polymerase chain reaction (qRT-PCR, performed by Quintiles/Expression Analysis, Durham, NC)89. Standard TaqManTM Assays (Applied Biosystems/ThermoFisher Scientific, Foster City, CA) were used to assess the expression of 93 genes selected based on their selectivity and sensitivity to important hepatic receptors known to be modulated by environmental chemicals; importance in human hepatocyte functionality; and hepatotoxicity. […]

SMILES	outcome	AC50
CN1CCN(c2ccccc2/C=C2\SCCN(c3ccc(Cl)c(Cl)c3)C2=O)CC1	inactive	–
CC(=O)CC(C)(C)O	inactive	–
CC#C[C@]1(O)CC[C@H]2[C@@H]3CCC4=CC(=O)CCC4=C3[C@@H](c3ccc(N(C)C)cc3)C[C@@]21C	–	39.2 µM (active)
C=C(C)C(=O)OCCC(F)(F)C(F)(F)C(F)(F)C(F)(F)C(F)(F)C(F)(F)F	inactive	–
Cc1cc(CCN2CCN(c3nsc4ccccc34)CC2)cc2c1NC(=O)CC2(C)C	–	76.7 µM (active)
CCc1nn(C2CCCCC2)c2cc(C3(C#N)CCC(C(=O)O)CC3)ccc12 (stereo not given)	–	73.2 µM (active)
c1ccc2c(c1)Cc1ccccc1-2	inactive	–
Oc1cc2ccccc2c2ccccc12	inactive	–
O=[N+]([O-])c1ccc(O)cc1	inactive	–
COc1ccc([N+](=O)[O-])cc1N	inactive	–
CCCCCCC(=O)O	inactive	–
CCCCCCCCOC(=O)CCCCCCCCC(=O)OCCCCCCCC	inactive	–
Cc1cc(C)c(O)c(C)c1	inactive	–
NC(=O)N(O)[C@@H]1C=C[C@H](Oc2cccc(Oc3ccc(F)cc3)c2)C1	–	33 µM (active)
C[C@@H]1C[C@H]2[C@@H]3CCC4=CC(=O)C=C[C@]4(C)[C@@]3(F)[C@@H](O)C[C@]2(C)[C@@]1(O)C(=O)COP(=O)(O)O	inactive	–
CC(C)(C)c1ccc(O)c(C(C)(C)C)c1	inactive	–
CCN(CC)CCNc1ccc(CNC=O)c2sc3ccc(OC)cc3c(=O)c12	inactive	–
CCCCCCCCC(=O)O	inactive	–
CC[C@H](C)[C@@H](C(=O)O)n1sc2ccccc2c1=O	inactive	–
CCc1ccc(CCOc2ccc(CC3SC(=O)NC3=O)cc2)nc1 (stereo not given)	–	80.4 µM (active)

SMILES	outcome	AC50
C#C[C@]1(O)CC[C@H]2[C@@H]3CCC4=CC(=O)CC[C@@H]4[C@H]3CC[C@@]21C	inactive	–
O=C(O)Cc1cc(I)c(Oc2cc(I)c(O)c(I)c2)c(I)c1	–	33.5 µM (active)
CC[C@H](c1ccc(O)cc1)[C@@H](CC)c1ccc(O)cc1	–	89.8 µM (active)
CC(C)CCCCCCOC(=O)CCCCC(=O)OCCCCCCC(C)C	inactive	–
O=c1c(-c2ccc(O)cc2)coc2cc(O)ccc12	inactive	–
ClC1=C(Cl)C(Cl)(Cl)C(Cl)=C1Cl	inactive	–
CC(=O)NC1(c2cccc(F)c2)CCN(CC[C@@]2(c3ccc(Cl)c(Cl)c3)CN(c3ccccc3)C(=O)CO2)CC1	inactive	–
CC(O)CO (stereo not given)	inactive	–
CCCCCCCCCCCCCCCS(=O)(=O)Oc1ccccc1	inactive	–
CCCCC(CC)COC(=O)CCCCC(=O)OCC(CC)CCCC (stereo not given)	inactive	–
CC(C)(C)CC(C)(C)c1ccc(O)c(-n2nc3ccccc3n2)c1	inactive	–
O=C(OCCOCCOC(=O)c1ccccc1)c1ccccc1	inactive	–
CC1=C(/C=C/C(C)=C/C=C/C(C)=C/C(=O)O)C(C)(C)CCC1	inactive	–
OC1CCC(C2CCCCC2)CC1 (stereo not given)	inactive	–
O=C(O)c1ccccc1C(c1ccc(O)cc1)c1ccc(O)cc1	inactive	–
COCC(C)OCC(C)O (stereo not given)	inactive	–
COCC(C)O (stereo not given)	inactive	–
OCCC(F)(F)C(F)(F)C(F)(F)C(F)(F)C(F)(F)C(F)(F)F	inactive	–
CN(C)C=O	inactive	–
CCCOc1sc(C(=O)N2CCC(c3cc(CN)ccc3F)CC2)c(C)c1Br	inactive	–
